NTR1 agonist: NTR1 (human) agonism. P30989. NTR1-U2OS beta-arrestin-GFP spot imaging, agonist mode. activation, % at 20 µM. 330,000 compounds, 0.17% hits. AID 493036;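 active = activation at or above 40% of the spot to cytoplasm intensity ratio, with at least 20 cells analyzed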;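 also: 0% = DMSO without peptide and 100% = 100 nM NTR1 peptide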
Target sequence (P30989 whole entry, looked up): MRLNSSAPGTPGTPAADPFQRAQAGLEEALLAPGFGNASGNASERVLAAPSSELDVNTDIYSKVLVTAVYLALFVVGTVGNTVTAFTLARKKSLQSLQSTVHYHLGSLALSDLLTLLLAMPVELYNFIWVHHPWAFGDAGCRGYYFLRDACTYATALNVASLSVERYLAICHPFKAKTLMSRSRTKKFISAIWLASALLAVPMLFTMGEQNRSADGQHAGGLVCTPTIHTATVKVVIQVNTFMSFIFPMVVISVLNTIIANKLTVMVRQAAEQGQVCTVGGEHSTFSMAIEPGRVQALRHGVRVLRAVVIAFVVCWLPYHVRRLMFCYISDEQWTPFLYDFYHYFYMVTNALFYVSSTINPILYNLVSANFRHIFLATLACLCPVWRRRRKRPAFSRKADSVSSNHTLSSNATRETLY
Cardio protect: modulators protecting cardiomyocytes from myocardial damage | H9c2 cardiomyocytes, H2O2 injury protection, ATPLite, 2 h | protection from H2O2 cell death, % at 20 µM | 360,000 compounds, 0.63% hits | AID 588492;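 active = compounds giving at least 50% protection of heart cells from peroxide-induced death in the single-dose screen, raw or plate-pattern-corrected value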;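 also: 0% = DMSO wells with peroxide and 100% = DMSO wells without peroxide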
UBC9 SUMO inh: SUMOylation inhibition; P63279; HTRF SUMOylation assay, SAE1/SAE2 + UBC9, in vitro; inhibition, % at 35 µM; 290,000 compounds, 0.36% hits; in the data active = inhibition above about 50%, passing the limit was not always enough
ALR H2O2 inh: inhibitors of human sulfhydryl oxidase ALR; P55789; purified ALR, DTT oxidation, H2O2 HRP-luminol luminescence; inhibition, % (test concentration not listed); 290,000 compounds, 3.8% hits; AID 485317;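 active = mean replicate inhibition above about 79%, with every replicate also reaching it, limit read from the data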
Target sequence (P55789 whole entry, looked up): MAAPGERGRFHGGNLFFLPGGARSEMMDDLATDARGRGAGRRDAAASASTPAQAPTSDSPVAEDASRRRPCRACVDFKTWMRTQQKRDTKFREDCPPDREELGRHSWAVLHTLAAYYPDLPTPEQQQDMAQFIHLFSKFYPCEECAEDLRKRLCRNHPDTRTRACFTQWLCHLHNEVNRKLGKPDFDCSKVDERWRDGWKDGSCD
Active calls of the source: *; ? = inconclusive; nt = no result given. An excerpt weighted towards active compounds, which were near 3.9% of everything screened.

SMILES | NTR1 agonist | Cardio protect | UBC9 SUMO inh | ALR H2O2 inh
CNC(=O)Nc1ccc2snnc2c1 | -1 | 5 | 23 | 52
O=C(CSc1nnc(SCc2cccc3ccccc23)s1)Nc1ccc(C(=O)O)cc1 | 0 | -3 | 16 | 98*
CC(C)CC(=O)Nc1c2c(nn1-c1ccc([N+](=O)[O-])cc1)CS(=O)(=O)C2 | 0 | 0 | 2 | -1
O=S1(=O)NC(=NC2CCCCCC2)c2ccccc21 | -1 | 0 | -10 | 89*
NC(=O)c1ccsc1NC(=O)COC(=O)[C@@H]1CCCN1C(=O)c1cccs1 | nt | 2 | nt | nt
COC(=O)CSc1nc2ccc(N)cc2s1 | 1 | 1 | 27 | 99*
COc1ccc(C(=O)N/N=C(\c2ccccc2)c2ccccn2)cc1 | nt | 60* | -24 | 23
O=C(CCc1ccc(O)c(O)c1)NNC(=S)NCCc1ccccc1 | 0 | 21 | 4 | 99*
CCOC(=O)c1cc(C#N)c(SCC(=O)Nc2ccc(C(C)=O)cc2)[nH]c1=O | 2 | -1 | 7 | 99*
Cc1ccccc1Cn1ccc(NC(=O)CCSc2nc(-c3ccco3)cc(C(F)(F)F)n2)n1 | 3 | -4 | -19 | 1
CCOc1ccc(NCCC(O)c2ccc(F)cc2)cc1 (stereo not given) | 1 | 0 | 14 | nt
COc1ccccc1NC(=O)Cc1nnc(SCC(=O)Nc2ccccc2F)n1C | -1 | -1 | 9 | 3
CC(NC(=O)C(=O)N1CCCCC1)C(c1cccs1)N1CCN(c2ccccc2)CC1 (stereo not given) | 0 | -1 | 14 | 99*
COc1ccc(NC(=O)COC(=O)c2ccc(N3CCCC3=O)cc2)cc1OC | 1 | -7 | 7 | -8
CCOC(=O)C(=NC1CCS(=O)(=O)C1)NNc1cc(Cl)ccc1Cl (stereo not given) | 5 | -2 | 6 | ?
O=C(Oc1ccc[nH]c1=O)c1cc([N+](=O)[O-])cc([N+](=O)[O-])c1 | -1 | 0 | 98* | -20
CCCNC(=O)C1(C)CCCN(Cc2cccn2C)C1 (stereo not given) | nt | 0 | nt | nt
c1csc(-c2nn3c(C4CCCCC4)nnc3s2)c1 | nt | 0 | nt | nt
COc1ccc(N2CCN(C(=O)CN(C)S(=O)(=O)c3cccs3)CC2)cc1 | 0 | -1 | 2 | 99*
COc1cc(/C=C2/CC/C(=C/c3ccc(O)c(OC)c3)C2=O)ccc1O | 18 | 70* | 21 | 75
Oc1cccc(Nc2c3ccccc3nc3ccccc23)c1 | 8 | -15 | 2 | 99*
CN1C(=O)NC(c2ccccc2Cl)C2=C1CC(C)(C)CC2=O (stereo not given) | 1 | 12 | 16 | -8
COC(=O)CSc1nc(N2CCOCC2)c2c(c1C#N)CC(C)(C)N(C)C2 | 0 | 11 | 20 | 95*
Cc1cc(C)nc(-n2nc(C)cc2NC(=O)c2cccc(S(=O)(=O)N(C)C)c2)n1 | 0 | nt | 4 | -13
Cc1cccc(OCCn2c(NC(=O)c3ccco3)nc3ccccc32)c1 | 1 | 62* | 10 | 5
SMILES | NTR1 agonist | Cardio protect | UBC9 SUMO inh | ALR H2O2 inh
COc1ccc(C(CCNC(C)c2ccccc2)C(C)C)cc1 (stereo not given) | 1 | -4 | 5 | -2
Cc1ccc(NC(=O)CCSc2nnc(Cc3ccccc3)o2)cc1 | 3 | -5 | -8 | -1
COC(=O)C1=C(C)N(CCc2ccc(OC)cc2)C(=O)C1 | 0 | 100* | -17 | nt
CC1(CCC(=O)N2CCCC(Nc3ccc(F)cc3)C2)CC1 (stereo not given) | 1 | -4 | 2 | 98*
COc1cc(C(=O)N/N=C/c2ccc3c(c2)c2ccccc2n3C)ccc1O | 2 | 43 | 0 | 100*
CC1(C)Oc2cc3oc(-c4cc(O)cc(O)c4)cc3cc2CC1O (stereo not given) | 3 | -17 | nt | 99*
C[C@@H]1C=C(C(=O)N2CCN(C)CC2)O[C@H](OCc2ccc(CO)cc2)C1 | 1 | -3 | -10 | 5
Cc1ccccc1N=Nc1c(N)n[nH]c1N | -1 | 4 | -5 | 93*
CS(=O)(=O)N(CC(=O)N1CCN(c2ccccc2)CC1)c1cccc(Br)c1 | 0 | -6 | -3 | 31
CC(=O)C1=C(C)NC(SCc2ccc(C#N)cc2)=C(C#N)C1c1ccco1 (stereo not given) | nt | -1 | 2 | 33
CCOC(=O)N1CCC(NC(=O)c2cc(S(=O)(=O)N3CCC4(CC3)OCCO4)ccc2F)CC1 | -1 | -6 | 5 | 99*
Cc1[nH]c2ccccc2c1/C=N/NC(=O)c1cc(-c2cccs2)[nH]n1 | 3 | 51* | -7 | -10
COC(=O)COc1ccsc1C(=O)OC | -1 | 0 | 19 | -9
Cc1ccccc1OCC(=O)Nc1ccncc1 | 0 | -12 | 15 | 99*
Cc1ccc(S(=O)(=O)Cn2nnnc2CN(Cc2ccco2)CC2CCCO2)cc1 (stereo not given) | 1 | -10 | -8 | 0
CC(NC(=O)C1CC1)C(c1cccs1)N1CCN(c2ccccc2)CC1 (stereo not given) | 0 | -4 | 10 | 99*
CS(=O)(=O)N(CC(=O)Nc1c(F)cccc1F)c1cccc([N+](=O)[O-])c1 | -1 | 7 | 4 | -3
COc1cc(C(C)=NNC(=O)c2ccncc2)ccc1O | nt | 0 | nt | nt
CCOC(=O)c1cnc2c(c(C)nn2-c2ccc(C)cc2)c1Cl | 7 | -3 | -4 | nt
C=CC[C@@H](CC(=O)N[C@H](CO)Cc1ccccc1)C(=O)N[C@@H](COC(=O)[C@@H](CC=C)CC(=O)OC(C)(C)C)Cc1ccccc1 | 7 | 63* | nt | -1
O=C1CSC(c2ccccn2)N1c1ccccc1 (stereo not given) | -1 | 11 | -10 | 99*
Nc1ccc(S(=O)(=O)NNC(=O)C(=O)NNc2ccccn2)cc1 | 0 | 0 | -37 | 99*
Cn1c(CSCc2ccccc2Cl)nnc1SCC(=O)Nc1nccs1 | 0 | -17 | -1 | -9
N#Cc1ccc(OCC(=O)NCCCN2CCCC2=O)cc1 | nt | 0 | nt | nt
CCc1cc(SC#N)cc(C)c1NC(=O)CCl | 10 | -11 | -30 | 98*
SMILES | NTR1 agonist | Cardio protect | UBC9 SUMO inh | ALR H2O2 inh
COc1ccc(OC)c(N)c1 | -1 | 1 | 5 | 12
COC(=O)c1ccccc1NC(=O)CN1CCN(Cc2ccccc2)CC1 | 3 | -3 | -2 | 19
COc1ccc(/C=C(/NC(=O)c2ccccc2)C(=O)NCC2CCCO2)cc1 (stereo not given) | 1 | 0 | -6 | -3
O=C(c1ccccc1)N1N=C(c2ccccc2)CC1c1ccccc1[N+](=O)[O-] (stereo not given) | 3 | 6 | 10 | nt
Cc1ccc2cc3c(NS(=O)(=O)c4cccc5nonc45)nn(CC(C)C)c3nc2c1 | 2 | -3 | 4 | 98*
CN(CC(=O)NCc1ccco1)S(=O)(=O)c1ccc2c(c1)n(C)c(=O)c(=O)n2C | 2 | 3 | 1 | 92*
Cc1nnc(SCC(=O)N/N=C/c2cc(Cl)c(O)c(Cl)c2)s1 | 4 | 4 | 4 | 82*
OC(c1cc(F)cc(Cl)c1)c1ncc(-c2ccccc2C(F)(F)F)[nH]1 (stereo not given) | nt | -4 | nt | nt
CC(C)[C@H](CO)NC(=O)[C@H]1O[C@@H](n2ccc(=O)[nH]c2=O)[C@H](O)[C@@H]1O | nt | -2 | nt | nt

Screens: PubChem, several laboratories
